Screening data (PubChem)
CYP2C19 inhib = blocks human cytochrome P450 2C19. P33261. CYP2C19 Supersomes, luciferin-H EGE luminescence, 30 min. inhibition, % at 5 µM. hit rate 21% among 96,000. AID 778;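 active = CYP2C19 inhibition above a set limit at 5 µM in the primary screen, cut at about 50% in these data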
CYP2C9 act = increases human cytochrome P450 2C9 activity | AID 1024 | P11712 | activation factor at 5 µM | hit rate 1.4% among 96,000 | recombinant CYP2C9, luciferin-H conversion, luminescence; stronger effect = higher value; factor 1 = untreated enzyme, 0 = blocked;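 active = activation factor of 2 or more for CYP2C9 at a 5 µM dose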
CYP2C19 activ = cytochrome P450 2C19 (human) activation; recombinant CYP2C19, luciferin-H EGE luminescence; stronger effect = higher value; 0 = fully inhibited enzyme, 1 = untreated enzyme; P33261; 96,000 tested, under 10 active; activation factor at 5 µM;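 active = activation factor of at least 2 at 5 µM in the primary screen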
Cav3 T inh = inhibitors of human Cav3.2 T-type calcium channel; O95180; B-score at 10 µM; hit rate 4% among 100,000; Cav3.2-expressing cells, Fluo-4 calcium fluorescence FDSS; stronger effect = lower value;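 active = single-dose well whose peak fluorescence ratio is a statistical outlier from its plate by either plate-standardised score or position-corrected B-score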
CYP2C9 inhib = human CYP2C9 inhibition; P11712; CYP2C9 Supersomes, luciferin-H conversion, luminescence; inhibition, % at 5 µM; hit rate 20% among 96,000; AID 777;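 active = blocking of liver enzyme CYP2C9 beyond about 50% at 5 µM, limit read from the data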
Hits are given with their value. This is a sample that favours compounds with a hit; in the whole collection about 27% have one here.

Screening C/C(=N\NS(C)(=O)=O)c1ccccc1 returned CYP2C19 inhib inactive, CYP2C9 act inactive, CYP2C19 activ inactive, Cav3 T inh inactive and CYP2C9 inhib inactive.
Screening COc1cc2c(cc1OC)C1(Nc3c-2c(Cc2ccccc2)nn3-c2ccccc2)C(=O)Nc2ccccc21 (centres undefined) returned CYP2C19 inhib inactive, CYP2C9 act inactive, CYP2C19 activ inactive, Cav3 T inh inactive and CYP2C9 inhib inactive.
CCCc1cc(C(=O)Nc2nccs2)cs1 was read as CYP2C19 inhib inactive, CYP2C9 act inactive, CYP2C19 activ inactive, Cav3 T inh inactive and CYP2C9 inhib 52.
For OC(CNCc1ccc(F)cc1)(c1ccc(F)cc1)c1ccc(F)cc1 the results were CYP2C19 inhib inactive, CYP2C9 act inactive, CYP2C19 activ inactive, Cav3 T inh -4.2 and CYP2C9 inhib inactive.
Cc1nn(-c2ccccc2)c2c1C(c1ccco1)C(C#N)=C(N)O2 (centres undefined) was read as CYP2C19 inhib inactive, CYP2C9 act inactive, CYP2C19 activ inactive, Cav3 T inh inactive and CYP2C9 inhib 79.
Cc1ccc(NC(=O)NCCN2C(=O)C3C4C=CC(C4)C3C2=O)cc1 (centres undefined) was read as CYP2C19 inhib 91, CYP2C9 act inactive, CYP2C19 activ inactive, Cav3 T inh inactive and CYP2C9 inhib inactive.
CCCCCC(=O)Nc1ccc(N2CCN(CC)CC2)c(Cl)c1 was read as CYP2C19 inhib inactive, CYP2C9 act inactive, CYP2C19 activ inactive, Cav3 T inh inactive and CYP2C9 inhib 67.
Screening Cc1ccc(NC(=O)CSc2nnc(CNC(=O)c3c(F)cccc3Cl)o2)cc1 returned CYP2C19 inhib inactive, CYP2C9 act inactive, CYP2C19 activ inactive, Cav3 T inh inactive and CYP2C9 inhib 73.3.
Screening OCC[C@H]1C[C@@H](O)[C@H](O)[C@@]2(CCCO2)O1 returned Cav3 T inh inactive.
For O=C(CN(c1ccc(Cl)cc1)S(=O)(=O)c1ccccc1)N/N=C/c1ccco1 the results were CYP2C19 inhib 98, CYP2C9 act inactive, CYP2C19 activ inactive, Cav3 T inh -6 and CYP2C9 inhib 82.
`COc1ccc(NC(=O)CN2CCN(CC(=O)Nc3ccccc3Cl)CC2)c(OC)c1` gave CYP2C19 inhib 97.7, CYP2C9 act inactive, CYP2C19 activ inactive, Cav3 T inh inactive and CYP2C9 inhib 73.7.
Screening O=C(CSc1nc2ccccc2s1)Nc1ncccn1 returned CYP2C19 inhib inactive, CYP2C9 act inactive, CYP2C19 activ inactive, Cav3 T inh inactive and CYP2C9 inhib inactive.
`Cc1cccc(-c2nnc(SCc3nc4ccccc4[nH]3)n2Cc2ccco2)c1` gave CYP2C19 inhib 54, CYP2C9 act inactive, CYP2C19 activ inactive, Cav3 T inh -4.8 and CYP2C9 inhib 70.
O=C(CN1C(=O)NC2(CCCCCCC2)C1=O)NCc1ccc2c(c1)OCO2 was read as CYP2C19 inhib inactive, CYP2C9 act inactive, CYP2C19 activ inactive, Cav3 T inh inactive and CYP2C9 inhib inactive.
Screening Cc1nn(-c2ccccc2)c2sc(C(=O)OCN3C(=O)c4ccccc4C3=O)cc12 returned CYP2C19 inhib inactive, CYP2C9 act inactive, CYP2C19 activ inactive, Cav3 T inh inactive and CYP2C9 inhib inactive.
For COc1ccc(N2Nc3n[nH]c(N)c3N2)cc1 the results were Cav3 T inh inactive.
`COCCSc1ccccc1C(=O)Nc1ccncc1` gave CYP2C19 inhib 92.0, CYP2C9 act inactive, CYP2C19 activ inactive, Cav3 T inh inactive and CYP2C9 inhib 83.8.
For COc1ccccc1N1CCN(S(=O)(=O)c2cc(C)sc2C)CC1 the results were CYP2C19 inhib inactive, CYP2C9 act inactive, CYP2C19 activ inactive, Cav3 T inh inactive and CYP2C9 inhib inactive.
`c1ccc(-n2ncc3c(NCc4ccco4)ncnc32)cc1` gave CYP2C19 inhib 50.1, CYP2C9 act inactive, CYP2C19 activ inactive, Cav3 T inh inactive and CYP2C9 inhib 58.9.
`O=C(c1ccc(S(=O)(=O)N2CCCC2)cc1)N1CCCc2ccccc21` gave CYP2C19 inhib 97, CYP2C9 act inactive, CYP2C19 activ inactive, Cav3 T inh inactive and CYP2C9 inhib 88.
O=C(c1ccccc1NS(=O)(=O)c1cccc([N+](=O)[O-])c1)N1CCOCC1 was read as CYP2C19 inhib inactive, CYP2C9 act inactive, CYP2C19 activ inactive, Cav3 T inh inactive and CYP2C9 inhib inactive.
For CCN(CC)C(=O)CSc1nnc(CCN)o1 the results were CYP2C19 inhib inactive, CYP2C9 act inactive, CYP2C19 activ inactive, Cav3 T inh inactive and CYP2C9 inhib 53.
Screening Cc1ccc(SCC2CNc3nc4ccccc4c(=O)n32)c(C)c1 (centres undefined) returned CYP2C19 inhib inactive, CYP2C9 act inactive, CYP2C19 activ inactive, Cav3 T inh inactive and CYP2C9 inhib inactive.
